The values below come from PubChem BioAssay (Tox21).

Results filed as inconclusive are left out. Activity calls are given as the source filed them. Unless noted, calls come from the whole dose curve; as a rule, active = well fitted curve in the direction sought with a large enough effect in the repeat runs; inconclusive = weak or mixed curves; inactive = no such curve, though single readings can be large; an effect the other way counts as inactive or inconclusive.

Test [1] addresses Thyrotropin receptor (Homo sapiens) (UniProt P16473). Kind of test: qHTS assay to identify small molecule antagonists of the thyroid stimulating hormone receptor (TSHR) signaling pathway (AID 1259385; calls by dose curve; note: nearly all actives have a fitted effect of over 20% in size). In outline: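 TSHR-HEK293 cells (800/well) plated 18 h, then compounds with Ro20-1724 and TSH at 1.5 ng/mL final, 30 min at room temperature. cAMP quantified by HTRF (cAMP-d2/anti-cAMP-cryptate, 1 h); 15 concentrations in triplicate.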
(Quantitative high-throughput screening tests each substance at several concentrations.)

Test [2] in a line: qHTS assay to identify small molecule agonists of the estrogen receptor alpha (ER-alpha) signaling pathway in the presence of an antagonist - cell viability counter screen (AID 1259386). For activity change, negative = cytotoxicity: series mostly up to about 92 µM.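 Note: cells exposed to compounds for 22 h at 37 °C before the viability read; nearly all actives have a fitted effect of over 30% in size.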 Note: potency is the fitted concentration of half-maximal effect. In outline: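 The test measures whether compounds kill ER-alpha reporter cells (VM7Luc4E2) under antagonist co-treatment (ICI-182,780, 10.0nM). Fluorescence from CellTiter-Fluor is read after a 22hr exposure.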

Test [3] has as its target Progesterone receptor (Homo sapiens) (UniProt P06401). Kind of test: qHTS assay to identify small molecule antagonists of the progesterone receptor (PR) signaling pathway (AID 1346795; active = well fitted inhibition curve with a large enough effect in the signal ratio in the repeat runs, not every such curve was filed as active; the % refers to the signal ratio). In outline: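 Antagonist mode with agonist R5020 at 1 nM final and 16 hr incubation at 37C. Reporter was beta-lactamase driven by UAS in HEK293T (PR-UAS-bla), 2% charcoal-stripped serum; signal from LiveBLAzer FRET substrate, 2 hr at room temperature.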

Test [4] in a line: qHTS assay to identify small molecule antagonists of the progesterone receptor (PR) signaling pathway - cell viability counter screen (AID 1346798). For activity change, negative = cytotoxicity: series mostly up to about 92 µM. Note: nearly all actives have a fitted effect of over 50% in size. Note: potency is the fitted concentration of half-maximal effect. The method, boiled down:
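Cytotoxicity read as CellTiter-Glo luminescence (30 min, room temperature) in the same wells as the beta-lactamase readout. HEK293T PR-UAS-bla cells in charcoal-stripped 2% FBS received compound and R5020, then 16 h at 37C, 5% CO2.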

Test [5] is described as follows: qHTS assay to identify small molecule agonists of the progesterone receptor (PR) signaling pathway - cell viability counter screen (AID 1346799; calls by dose curve; note: nearly all actives have a fitted effect of over 45% in size; note: potency is the fitted concentration of half-maximal effect). In outline: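 Cytotoxicity measured by CellTiter-Glo luminescence (30 min, RT) in the same wells as the PR beta-lactamase agonist read. Those HEK293T cells had 16 h compound treatment at 37 C in 2% charcoal-stripped FBS medium.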

The nature of test [6]: qHTS assay to identify small molecule antagonists of the TGF-beta/Smad signaling pathway - cell viability counter screen (AID 1346824). Note: nearly all actives have a fitted effect of over 50% in size. The method, boiled down: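 SBE-bla HEK 293T cells, incubated overnight, then compound plus 0.25 ng/mL TGF-beta1 (stock added) for 5 hr at 37 C. Viability was read in the same wells by CellTiter-Glo luminescence after 30 min at room temperature.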

Test [7] can be described thus: qHTS assay to identify small molecule agonists of the TGF-beta/Smad signaling pathway - cell viability counter screen (AID 1346829). Note: top concentration of the series differs between compounds; nearly all actives have a fitted effect of over 45% in size. In outline: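 HEK 293T SBE-bla line, 5 hr compound exposure at 37 C, multiplexed CellTiter-Glo viability read by luminescence.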
Test [8] in a line: qHTS assay to identify small molecule agonists of the TGF-beta/Smad signaling pathway (AID 1346859; active = well fitted activation curve with a large enough effect in the signal ratio in the repeat runs, not every such curve was filed as active; the % refers to the signal ratio; note: series mostly up to about 77 µM). In outline: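 Fluorescence (ex 405 nm; em 460 and 530 nm) was read 2 h after LiveBLAzer FRET substrate at RT. The preceding compound treatment of overnight-plated SBE-bla HEK293T cells lasted 5 h at 37 C.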
The target in test [9] is Thyrotropin-releasing hormone receptor (Homo sapiens) (UniProt P34981). Kind of test: qHTS assay to identify small molecule antagonists of the thyrotropin-releasing hormone receptor (TRHR) signaling pathway (AID 1346877; active = well fitted inhibition curve with a large enough effect in the repeat runs, not every such curve was filed as active; note: series mostly up to about 51 µM). In outline:
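Overnight-plated (18 h, 37 °C) HEK293 cells expressing TRHR were dye-loaded 2 h, treated with compound, then stimulated with TRH at 1 nM final. Fluorescence intensity was captured every second for 3 min.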

For test [10], the target named is Progesterone receptor (Homo sapiens) (UniProt P06401). Kind of test: qHTS assay to identify small molecule agonists of the progesterone receptor (PR) signaling pathway (AID 1346784; calls by dose curve; note: nearly all actives have a fitted effect of over 30% in size). The method, boiled down:
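Agonist qHTS: compounds pinned onto 3,000 PR-UAS-bla HEK 293T cells per well in charcoal-stripped serum medium, 16hr at 37C, then beta-lactamase activity measured by LiveBLAzer FRET fluorescence after 2 hours at room temperature.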
% is set by controls: 0 for no effect and ±100 for the full control effect.

Chain of Thyrotropin receptor (Homo sapiens) (P16473 whole entry, looked up): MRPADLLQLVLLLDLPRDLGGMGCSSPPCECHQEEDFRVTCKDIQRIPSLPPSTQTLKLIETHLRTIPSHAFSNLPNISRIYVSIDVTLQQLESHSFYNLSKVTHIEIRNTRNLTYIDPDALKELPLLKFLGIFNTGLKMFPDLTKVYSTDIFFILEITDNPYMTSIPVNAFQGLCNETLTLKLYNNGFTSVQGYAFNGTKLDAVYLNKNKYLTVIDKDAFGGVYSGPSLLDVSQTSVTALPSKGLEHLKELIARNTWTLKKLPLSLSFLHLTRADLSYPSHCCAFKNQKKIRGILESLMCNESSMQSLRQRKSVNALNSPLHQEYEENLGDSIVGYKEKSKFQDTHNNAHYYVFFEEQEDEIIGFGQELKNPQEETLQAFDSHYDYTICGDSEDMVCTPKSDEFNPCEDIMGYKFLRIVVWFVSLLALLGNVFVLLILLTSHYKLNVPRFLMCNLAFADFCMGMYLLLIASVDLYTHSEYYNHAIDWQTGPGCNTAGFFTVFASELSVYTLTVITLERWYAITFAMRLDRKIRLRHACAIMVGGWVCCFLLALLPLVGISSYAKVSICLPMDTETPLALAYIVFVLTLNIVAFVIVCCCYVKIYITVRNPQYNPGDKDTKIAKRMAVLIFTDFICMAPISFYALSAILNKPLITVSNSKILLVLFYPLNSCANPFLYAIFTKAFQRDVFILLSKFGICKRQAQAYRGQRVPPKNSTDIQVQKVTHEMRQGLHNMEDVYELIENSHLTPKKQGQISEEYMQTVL
Chain of Thyrotropin-releasing hormone receptor (Homo sapiens) (P34981 whole entry, looked up): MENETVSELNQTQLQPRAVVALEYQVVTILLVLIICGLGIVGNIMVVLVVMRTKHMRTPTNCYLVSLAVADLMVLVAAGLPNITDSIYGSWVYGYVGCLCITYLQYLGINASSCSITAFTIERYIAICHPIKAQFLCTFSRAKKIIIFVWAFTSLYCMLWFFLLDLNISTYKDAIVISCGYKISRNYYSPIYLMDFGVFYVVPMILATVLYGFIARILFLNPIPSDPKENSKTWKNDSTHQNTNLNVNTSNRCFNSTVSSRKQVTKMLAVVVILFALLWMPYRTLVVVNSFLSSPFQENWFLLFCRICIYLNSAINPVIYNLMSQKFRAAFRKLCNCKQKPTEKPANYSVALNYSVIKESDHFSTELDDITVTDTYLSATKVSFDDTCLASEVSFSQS
Chain of Progesterone receptor (Homo sapiens) (P06401 whole entry, looked up): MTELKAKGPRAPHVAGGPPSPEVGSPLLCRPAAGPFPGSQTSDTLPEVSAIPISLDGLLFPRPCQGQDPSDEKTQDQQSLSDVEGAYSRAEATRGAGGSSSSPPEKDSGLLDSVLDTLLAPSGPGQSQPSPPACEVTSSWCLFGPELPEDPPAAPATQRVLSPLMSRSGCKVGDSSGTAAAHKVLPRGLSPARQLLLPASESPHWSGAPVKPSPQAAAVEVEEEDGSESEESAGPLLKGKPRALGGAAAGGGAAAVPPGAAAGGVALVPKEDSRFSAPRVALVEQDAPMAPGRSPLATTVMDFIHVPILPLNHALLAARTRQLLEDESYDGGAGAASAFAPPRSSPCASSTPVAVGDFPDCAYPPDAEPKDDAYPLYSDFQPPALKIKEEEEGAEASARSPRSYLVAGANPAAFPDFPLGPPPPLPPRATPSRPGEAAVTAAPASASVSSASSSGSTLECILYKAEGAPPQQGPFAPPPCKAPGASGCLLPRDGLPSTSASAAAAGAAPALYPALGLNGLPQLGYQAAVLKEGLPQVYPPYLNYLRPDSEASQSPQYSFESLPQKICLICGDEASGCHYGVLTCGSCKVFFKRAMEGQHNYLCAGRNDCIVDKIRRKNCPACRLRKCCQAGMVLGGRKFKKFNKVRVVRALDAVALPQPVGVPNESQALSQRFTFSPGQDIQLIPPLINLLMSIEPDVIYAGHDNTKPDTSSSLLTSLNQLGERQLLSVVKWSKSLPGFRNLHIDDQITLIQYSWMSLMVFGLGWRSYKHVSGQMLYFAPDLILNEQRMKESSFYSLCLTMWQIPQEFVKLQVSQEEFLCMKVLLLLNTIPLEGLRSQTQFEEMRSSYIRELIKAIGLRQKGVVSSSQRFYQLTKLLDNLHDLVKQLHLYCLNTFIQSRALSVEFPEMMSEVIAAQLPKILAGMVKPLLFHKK

Turning to `c1ccc2sc(SSc3nc4ccccc4s3)nc2c1`, the activity change, negative = inhibition in [1] was 2.43% [at 19 µM] (inactive); in test [3] it was -9.57% [at 18.9 µM] (inactive). Moreover, the activity change, negative = cytotoxicity in [2] is 9.75% [at 19 µM] (inactive); in [4], -0.0474% [at 18.9 µM] (inactive); in test [5] it was 5.24% [at 19 µM] (inactive); in test [7], 25.5% [at 15.8 µM] (inactive). For the same compound, the viability change, negative = cytotoxic in [6] was 3.02% [at 15.8 µM] (inactive). Further, the activation in [8] is 3.56% [at 15.8 µM] (inactive).

For `NC(=O)c1ccccc1[N+](=O)[O-]`, the Potency entry in test [1], in test [2], in test [3], in test [4], in test [5] and in [7] was “inactive” each time. Further, in test [8], the Potency entry was “inactive”. Moreover, the outcome in test [6] was inactive.

For `O=C(O)CO`, the Potency result in test [1], in [2], in [3], in test [4], in test [5] and in [7] was “inactive” throughout. The Potency entry in test [8] was “inactive”. For the same compound, the call in test [6] and in test [9] was inactive.

For the compound `CC(C)C1CCC(C(=O)N[C@H](Cc2ccccc2)C(=O)O)CC1` (stereo partly drawn), the Potency entry in test [1], in test [2], in test [3], in test [4], in [5] and in test [7] was “inactive” each time. In test [8], the Potency result was “inactive”.

In the case of `CCN(CC)C(=O)N1CCN(C)CC1`, the Potency result in [1], in test [2], in [3], in test [4], in test [5] and in [7] was “inactive” throughout. Besides, the Potency result in test [8] is “inactive”. Moreover, the compound was called inactive in test [6].

Turning to `Cc1ccc(Nc2c(F)cccc2Cl)c(CC(=O)O)c1`, the Potency entry in [1], in test [2], in test [10], in test [7] and in test [8] was “inactive” each time. Also, the compound was called inactive in test [6] and in test [9].

Consider `CCN(CC)CCOC(=O)C(c1ccccc1)c1ccccc1`, for which the Potency entry in test [1], in [2], in test [3], in test [4], in [5] and in [7] was “inactive” throughout. In addition, the Potency result in test [8] was “inactive”. In addition, the result in [6] was inactive.

In the case of `CCCCCCCC/C=C/C(=O)O`, the Potency result in test [1], in test [2], in test [10], in test [4], in test [5] and in test [7] was “inactive” throughout. Besides, the Potency result in test [8] is “inactive”. In addition, the outcome in [6] and in [9] was inactive.

With `C=CC(=O)NC(C)C`, the Potency result in [1], in test [2], in test [3], in test [4], in test [5] and in [7] was “inactive” in each case. For the same compound, in test [8], the Potency result is “inactive”. In addition, in test [6], the compound was classed as inactive.

Take `O=C(c1ccccc1)C1CCC1`: the Potency entry in test [1], in test [2], in test [10], in test [4], in test [7] and in test [8] was “inactive” each time. Besides, the result in test [6] and in test [9] was inactive.

On to `COc1ccc(C)cc1`, for which the Potency result in test [1], in test [2], in [3], in [4], in [5] and in [7] was “inactive” each time. Further, the call in test [6] was inactive.

As for `CCN(CC)CCOc1ccccc1C(=O)CCc1ccccc1`, the Potency entry in [1], in test [2], in test [3], in [7] and in test [8] was “inactive” each time. In addition, the Potency in [4] was 11.9 µM (active); in test [5], 9.44 µM (active). In addition, the compound was classed as inactive in test [6] and in [9].

In the case of `O=C(O)CCC(=O)OC[C@@H](NC(=O)C(Cl)Cl)[C@H](O)c1ccc([N+](=O)[O-])cc1`, the Potency result in test [2], in [10], in test [3], in test [4], in [5] and in [7] was “inactive” throughout. For the same compound, the Potency entry in test [8] is “inactive”. In test [6], the call was inactive.

Turning to `CCCCCCCCCCCSCC(=O)O`, the Potency result in test [1], in test [2], in [4], in [7] and in [8] was “inactive” in each case. In addition, the Potency in [5] is 21.7 µM (active). Further, the call in test [6] and in [9] was inactive.

For `CCN(CC)C(=O)/C(C#N)=C/c1cc(O)c(O)c([N+](=O)[O-])c1`, the Potency result in test [1], in test [3] and in test [7] was “inactive” each time. Moreover, the Potency in [2] was 26.6 µM (active). Moreover, the compound was called inactive in test [6].

As for `O=C(C(=O)c1ccco1)c1ccco1`, the Potency entry in test [1], in [2], in test [3], in test [4] and in test [7] was “inactive” throughout. Besides, the outcome in test [6] was inactive.
